The record followed here is PubChem BioAssay (NCATS).

The test system of one assay is CRL-7250. The assay can be described thus: Cytotoxic Profiling of Annotated Libraries Using Quantitative High-Throughput Screening (AID 1296008). Note: nearly all actives have a fitted effect of over 60% in size. The settings on record: Five cell lines viability, CellTiter-Glo ATP luminescence, 48-72 h; max response: stronger effect = lower value. An outline of the steps:
(§1)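 Cells exposed to compounds for 48 or 72 hr at 37 degrees Celsius. Viability read as ATP-coupled luminescence with CellTiter-Glo after 10 min at room temperature.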

A further assay concerns HEK293. The assay is described as above. The settings on record: Five cell lines viability, CellTiter-Glo ATP luminescence, 48-72 h; max response: stronger effect = lower value. An outline of the steps:
as §1
In general terms: ATP-based viability assays read luminescence as a measure of living cells.

Inconclusive results are not listed. Unmarked numbers belong to inactive results. Activity calls are given as the source filed them. Calls come from the whole dose curve; as a rule, active = well fitted inhibition curve with a large enough effect; inconclusive = small, poorly fitted or top-dose-only effect; inactive = flat fitted curve, though single readings scatter.
% is set by controls: 0 for no effect and ±100 for the full control effect; potency is the fitted concentration of half-maximal effect.

On to `Nc1ccc(C(=O)OCC(O)CO)cc1` (stereo not given), for which the max response in the assay with CRL-7250 was -0.994%; in the assay with HEK293, -11.2%.
The like results for `CC(C)(C)c1cc(C=O)cc(C(C)(C)C)c1O` were, in that order, 4.77% and 3.28%.
Turning to `O=C1Cc2cc(Cl)ccc2N1`, the max response in the assay on CRL-7250 is -11.6%; in the assay with HEK293 it was -3.82%.
As to `CC(=O)Oc1ccc(C2(c3ccc(OC(C)=O)cc3)Oc3ccccc3NC2=O)cc1`, the Potency with CRL-7250 is 8.41 µM (active); with HEK293, 7.5 µM (active).
With `O=C(O)CCCC[P+](c1ccccc1)(c1ccccc1)c1ccccc1`, the max response in the assay with CRL-7250 is 1.78%. Further, in the assay on HEK293, the outcome was inactive.
`CC(C)OP(=O)(CP(=O)(OC(C)C)OC(C)C)OC(C)C`: the max response is -7.87% in the assay with CRL-7250 and -0.755% in the assay on HEK293.
`CC(CC(C#N)(c1ccccc1)C(C)C)N(C)C` (stereo not given): the max response in the assay with CRL-7250 was -3.29%. Besides, the call in the assay on HEK293 was inactive.
On to `CC(C)(C)C1CCC(CC2=C(O)c3ccccc3C(=O)C2=O)CC1` (stereo not given), for which the max response in the assay on CRL-7250 was -5.3%; in the assay on HEK293 it was 0.617%.
As for `Oc1ccc(CCNCCCCCCNCCc2ccccc2)cc1O`, the max response in the assay with CRL-7250 was -8.57%. Moreover, the Potency with HEK293 was 23.7 µM (active).
In the case of `CC(C)C(C)(C)C(C)(C)C(C)(C)S`, the max response with CRL-7250 is -4.15%; with HEK293 it was -4.55%.
`O=C1CC2(CCCC2)CC(=O)N1CCNCC1COc2ccccc2O1` (stereo not given): the max response with CRL-7250 was -5.57%. In addition, the compound was called inactive in the assay on HEK293.
With `N[C@@H](Cn1ccc(=O)c(O)c1)C(=O)O`, the max response in the assay on CRL-7250 is -0.877%; with HEK293, -0.669%.
`CN1[C@@H]2CC[C@H]1CC(NC(=O)n1c(=O)[nH]c3ccccc31)C2` (stereo not given in full): the max response in the assay on CRL-7250 was -3.19%; with HEK293, -4.57%.
Turning to `CN1CCC(=C2c3ccccc3CCc3cccnc32)CC1`, the max response with CRL-7250 was 3.77%; in the assay on HEK293, 2.67%.
The like results for `CCCC(=O)OCOC(=O)C1=C(C)NC(C)=C(C(=O)OC)C1c1cccc(Cl)c1Cl` (stereo not given) were, in that order, 4.76% and 0.879%.
`CCOC(=O)Oc1ccc(CCNC(=O)[C@H](CCSC)NC(C)=O)cc1OC(=O)OCC`: the outcome in the assay on CRL-7250 was inactive. Besides, the max response in the assay on HEK293 is -13%.
As for `CC1(C)O[C@@H]2C[C@H]3[C@@H]4CCC5=CC(=O)C=C[C@]5(C)[C@@]4(F)[C@@H](O)C[C@]3(C)[C@]2(C(=O)CO)O1`, the max response in the assay on CRL-7250 is -0.473%; in the assay on HEK293, -6.9%.
As for `Nc1ccc(C(=O)N2CC3CC(CN(Cc4ccccc4)C3)C2)cc1`, the max response in the assay with CRL-7250 is -9.41%. In addition, the compound was classed as inactive in the assay on HEK293.
As to `CCC(C(=O)NC(=O)NC(C)=O)c1ccccc1` (stereo not given), the max response in the assay with CRL-7250 is 2.16%; in the assay on HEK293 it was -0.744%.
For the compound `CC(=O)OC[C@H]1O[C@@H](OC(C)=O)[C@H](OC(C)=O)[C@@H]1OC(C)=O`, the max response in the assay with CRL-7250 was -4.36%; in the assay on HEK293, 1.73%.
For `CCOC(=O)c1ccc(O)c(O)c1`, in the assay with CRL-7250, the max response was 2.32%. In the assay on HEK293, the compound was called inactive.
Consider `CC1(C)O[C@@H]2C[C@H]3[C@@H]4C[C@H](F)C5=CC(=O)C=C[C@]5(C)[C@@]4(F)[C@@H](O)C[C@]3(C)[C@]2(C(=O)CO)O1`, for which the max response in the assay with CRL-7250 is -4.6%; in the assay with HEK293, 1.46%.
For the compound `COc1cc(NS(=O)(=O)c2ccc(N)cc2)nc(C)n1`, the max response in the assay on CRL-7250 was -6.73%. The result in the assay on HEK293 was inactive.
Turning to `C[N+]1(C)CCC(OC(=O)C(O)(c2ccccc2)C2CCCC2)C1` (stereo not given), the max response in the assay with CRL-7250 was 2.29%; with HEK293, -9.88%.
Regarding `CC(=O)OCC(=O)[C@@]1(O)[C@H](OC(C)=O)C[C@H]2[C@@H]3CCC4=CC(=O)C=C[C@]4(C)[C@@]3(F)[C@@H](O)C[C@@]21C`, the outcome with CRL-7250 and in the assay on HEK293 was inactive.
In the case of `Cc1ncc(CO)c(CO)c1O`, the figures for the max response in the assay with CRL-7250 and with HEK293 were 1.45% and 4.28%, respectively.
In the case of `Cc1ccccc1N1CCN(CCc2nnc3n2CCCC3)CC1`, in the assay on CRL-7250, the max response is -7.88%. Further, the result with HEK293 was inactive.
With `CC(C)(C)CC(=O)OCC(=O)[C@@]1(O)CC[C@H]2[C@@H]3CCC4=CC(=O)C=C[C@]4(C)[C@H]3[C@@H](O)C[C@@]21C`, the max response in the assay on CRL-7250 was -1.84%. Also, the Potency in the assay on HEK293 is 15 µM (active).
With `O=C(O)CCCC[C@@H]1SC[C@@H]2NC(=O)N[C@@H]21`, the compound was classed as inactive in the assay with CRL-7250. Besides, the max response with HEK293 was -6.79%.
Turning to `CN1CC(=O)N2[C@H](c3ccc4c(c3)OCO4)c3[nH]c4ccccc4c3C[C@@H]2C1=O`, the max response was 3.82% with CRL-7250 and -4.29% with HEK293.
For `O=C(Nc1ccc(S(=O)(=O)N2CCOCC2)cc1)c1cc(Cl)ccc1NS(=O)(=O)c1ccc(Cl)s1`, the max response with CRL-7250 is -9.47%. For the same compound, the compound was called inactive with HEK293.
With `O=C(O)C1CCC1`, the result in the assay on CRL-7250 was inactive. Further, the max response in the assay on HEK293 was -2.16%.
Turning to `C=CCOc1cc(Cl)ccc1C(=O)NCCN(CC)CC`, the figures for the max response with CRL-7250 and with HEK293 were -3.78% and -33.1%, respectively.
Take `CCC1=C[C@@H]2CN(C1)Cc1c([nH]c3ccccc13)[C@@](C(=O)OC)(c1cc3c(cc1OC)N(C)[C@H]1[C@@](O)(C(=O)OC)[C@H](OC(C)=O)[C@]4(CC)C=CCN5CC[C@]31[C@@H]54)C2`: the Potency in the assay on CRL-7250 is 0.0422 µM (active); in the assay with HEK293, 0.0084 µM (active).
As for `O=C1CC2(CCCC2)CC(=O)N1`, the max response in the assay on CRL-7250 is -7.34%; in the assay with HEK293, 4.63%.
Take `c1ccc2c(c1)CCc1ccccc1N2`: the compound was called inactive in the assay on CRL-7250 and with HEK293.
`O=c1[nH]sc2cc(Cl)ccc12`: the max response in the assay on CRL-7250 is -108%; in the assay with HEK293 it was -119%.
The like results for `CNC[C@H](O)[C@@H](O)[C@H](O)[C@H](O)CO` were, in that order, -2.73% and -0.47%.
Regarding `CN1C(CSCC(F)(F)F)Nc2cc(Cl)c(S(N)(=O)=O)cc2S1(=O)=O` (stereo not given), the max response was -17.8% in the assay with CRL-7250 and 1.71% in the assay on HEK293.
For `C=CC[N+]1([C@H]2C[C@H]3[C@@H]4CC[C@H]5C[C@H](OC(C)=O)[C@@H](N6CCCCC6)C[C@]5(C)[C@H]4CC[C@]3(C)[C@H]2OC(=O)CC)CCCCC1`, in that order: -0.558% and 0.459%.
As for `CCOC(=O)NNc1ccc(N(CC)CC(C)O)nn1` (stereo not given), the max response with CRL-7250 is 2.28%. Also, in the assay with HEK293, the compound was classed as inactive.
Consider `CN1C(=O)CC(C)(c2ccccc2)C1=O` (stereo not given), for which the figures for the max response with CRL-7250 and in the assay with HEK293 were -0.376% and 1.84%, respectively.
In the case of `CCOc1ncc(F)c(=O)[nH]1`, the compound was classed as inactive in the assay on CRL-7250. The max response in the assay on HEK293 is -0.0366%.
Regarding `CC(=O)OCC[N+](C)(C)C`, in the assay on CRL-7250, the max response is -0.18%. Moreover, in the assay with HEK293, the compound was called inactive.
Regarding `O=C(OCC(COC(=O)c1cccnc1)(COC(=O)c1cccnc1)COC(=O)c1cccnc1)c1cccnc1`, in the assay on CRL-7250, the result was inactive. The max response in the assay on HEK293 was -3.93%.
Regarding `CO/N=C(/C(=O)N[C@@H]1C(=O)N2C(C(=O)OCOC(=O)C(C)(C)C)=C(C)CS[C@H]12)c1csc(N)n1`, the compound was called inactive with CRL-7250. Further, the max response with HEK293 was 4.75%.
For `O=C(O)c1cn(C2CC2)c2cc(Cl)c(F)cc2c1=O`, in that order: “inactive” and -5.06%.
For `CCOC(=O)CN1CCCC1=O`, the results for the max response in the assay on CRL-7250 and with HEK293 were 1.6% and -12.9%, respectively.
With `CCS(=O)(=O)c1ccc(OC)c(C(=O)OC)c1`, the max response with CRL-7250 was 0.361%. The compound was called inactive in the assay with HEK293.
For the compound `CC(=O)c1ccc(O)c(C(N)=O)c1`, the max response with CRL-7250 is 1.65%. Besides, the outcome with HEK293 was inactive.
